Reference: the supplement of paper PMC10849652
Of roughly 8,800 targets only a part is listed; those with a hit were picked by preference. About 0.5% of all pairs of compound and target were hits. Values without a mark were called inactive.

Tests used:
Experiment in all cases: log2 fold change, soluble protein after heating vs DMSO (PISA); higher = thermal stabilisation; K562 lysate, 10 uM; active = over 0.2 and 3.5 SD of the protein, either way, in both replicates (recomputed)
lapatinib = compound: CS(=O)(=O)CCNCc1ccc(-c2ccc3ncnc(Nc4ccc(OCc5cccc(F)c5)c(Cl)c4)c3c2)o1 [lapatinib]
Summary of the method: (§1)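 To prepare the extract, K562 pellets were dounce-homogenised in PBS pH 7.4 with 1 mM MgCl2, giving crude material at 1 mg/mL protein. This was treated with 10 μM compound for 30 min, then heated in aliquots for 3 min over 48°C-58°C before pooling and addition of NP-40 to 0.5% at 4°C. Centrifugation at 21,000xg for 90 min left soluble protein in the supernatant, which TMTpro 16plex LC-MS/MS quantified with equalised channel sums. Results are log-two fold changes in thermal stability compared with solvent controls, from duplicates.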

pictilisib = compound: CS(=O)(=O)N1CCN(Cc2cc3nc(-c4cccc5[nH]ncc45)nc(N4CCOCC4)c3s2)CC1 [pictilisib]
Summary of the method: as §1

crizotinib = compound: C[C@@H](Oc1cc(-c2cnn(C3CCNCC3)c2)cnc1N)c1c(Cl)ccc(F)c1Cl [crizotinib]
Summary of the method: as §1

[1] = compound: C[C@H](C1=CC=C(C=C1)C(=O)NC2=C3C=CNC3=NC=C2)N
Summary of the method: as §1

duvelisib = compound: C[C@H](Nc1ncnc2nc[nH]c12)c1cc2cccc(Cl)c2c(=O)n1-c1ccccc1 [duvelisib]
Summary of the method: as §1

gandotinib = compound: Cc1cc(Nc2cc(CN3CCOCC3)c3nc(C)c(Cc4ccc(Cl)cc4F)n3n2)n[nH]1 [gandotinib]
Summary of the method: as §1

tozasertib = compound: Cc1cc(Nc2cc(N3CCN(C)CC3)nc(Sc3ccc(NC(=O)C4CC4)cc3)n2)n[nH]1 [tozasertib]
Summary of the method: as §1

doramapimod = compound: Cc1ccc(-n2nc(C(C)(C)C)cc2NC(=O)Nc2ccc(OCCN3CCOCC3)c3ccccc23)cc1 [doramapimod]
Summary of the method: as §1

bafetinib = compound: Cc1ccc(NC(=O)c2ccc(CN3CC[C@H](N(C)C)C3)c(C(F)(F)F)c2)cc1Nc1nccc(-c2cncnc2)n1 [bafetinib]
Summary of the method: as §1

[2] = compound: Cc1cccc(CC(=O)N2CCc3c2ccc(-c2cn(C)c4ncnc(N)c24)c3F)n1
Summary of the method: as §1

Chain of UniProt P15056 (P15056 whole entry, looked up): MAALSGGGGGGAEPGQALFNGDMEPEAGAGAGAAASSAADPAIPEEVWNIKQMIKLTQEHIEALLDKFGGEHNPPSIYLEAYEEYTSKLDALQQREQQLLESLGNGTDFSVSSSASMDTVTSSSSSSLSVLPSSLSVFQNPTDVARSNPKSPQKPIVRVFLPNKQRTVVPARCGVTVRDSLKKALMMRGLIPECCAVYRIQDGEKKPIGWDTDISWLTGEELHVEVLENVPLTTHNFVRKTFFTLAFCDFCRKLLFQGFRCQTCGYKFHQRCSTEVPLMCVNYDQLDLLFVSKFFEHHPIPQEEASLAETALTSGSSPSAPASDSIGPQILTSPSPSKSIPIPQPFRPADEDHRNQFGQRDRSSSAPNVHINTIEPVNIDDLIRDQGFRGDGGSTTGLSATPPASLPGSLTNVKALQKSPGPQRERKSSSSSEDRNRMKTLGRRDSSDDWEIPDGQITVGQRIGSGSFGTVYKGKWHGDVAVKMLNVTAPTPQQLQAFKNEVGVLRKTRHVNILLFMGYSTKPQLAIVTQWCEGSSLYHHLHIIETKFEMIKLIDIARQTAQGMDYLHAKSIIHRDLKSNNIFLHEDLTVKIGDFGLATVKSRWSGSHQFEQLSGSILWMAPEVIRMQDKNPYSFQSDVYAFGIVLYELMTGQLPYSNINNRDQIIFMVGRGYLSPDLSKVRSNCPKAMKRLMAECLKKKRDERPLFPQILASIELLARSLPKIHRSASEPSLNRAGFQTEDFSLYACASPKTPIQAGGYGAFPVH
Chain of UniProt Q7Z7K6 (Q7Z7K6 whole entry, looked up): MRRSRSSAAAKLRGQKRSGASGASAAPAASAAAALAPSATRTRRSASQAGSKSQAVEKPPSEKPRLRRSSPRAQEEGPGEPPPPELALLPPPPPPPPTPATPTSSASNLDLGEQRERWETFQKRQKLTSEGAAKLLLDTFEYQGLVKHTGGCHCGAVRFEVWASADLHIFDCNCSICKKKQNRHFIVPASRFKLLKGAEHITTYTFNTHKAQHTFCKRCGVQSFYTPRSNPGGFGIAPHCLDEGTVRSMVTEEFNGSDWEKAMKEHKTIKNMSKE
Chain of UniProt P30304 (P30304 whole entry, looked up): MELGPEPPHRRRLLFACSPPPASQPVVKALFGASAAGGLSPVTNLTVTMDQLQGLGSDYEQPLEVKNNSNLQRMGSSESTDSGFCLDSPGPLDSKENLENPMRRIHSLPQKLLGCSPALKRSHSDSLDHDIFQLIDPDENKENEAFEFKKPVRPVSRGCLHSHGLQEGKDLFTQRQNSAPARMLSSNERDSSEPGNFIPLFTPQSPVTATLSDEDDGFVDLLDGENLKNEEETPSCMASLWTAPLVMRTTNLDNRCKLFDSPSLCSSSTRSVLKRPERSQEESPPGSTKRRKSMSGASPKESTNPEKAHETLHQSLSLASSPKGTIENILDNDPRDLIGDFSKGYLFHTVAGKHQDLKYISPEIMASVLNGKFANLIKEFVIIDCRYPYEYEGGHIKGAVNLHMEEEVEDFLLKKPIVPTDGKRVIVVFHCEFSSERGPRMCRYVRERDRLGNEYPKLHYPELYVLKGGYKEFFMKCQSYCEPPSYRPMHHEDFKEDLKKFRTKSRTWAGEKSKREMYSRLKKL
Chain of UniProt Q6ZU80 (Q6ZU80 whole entry, looked up): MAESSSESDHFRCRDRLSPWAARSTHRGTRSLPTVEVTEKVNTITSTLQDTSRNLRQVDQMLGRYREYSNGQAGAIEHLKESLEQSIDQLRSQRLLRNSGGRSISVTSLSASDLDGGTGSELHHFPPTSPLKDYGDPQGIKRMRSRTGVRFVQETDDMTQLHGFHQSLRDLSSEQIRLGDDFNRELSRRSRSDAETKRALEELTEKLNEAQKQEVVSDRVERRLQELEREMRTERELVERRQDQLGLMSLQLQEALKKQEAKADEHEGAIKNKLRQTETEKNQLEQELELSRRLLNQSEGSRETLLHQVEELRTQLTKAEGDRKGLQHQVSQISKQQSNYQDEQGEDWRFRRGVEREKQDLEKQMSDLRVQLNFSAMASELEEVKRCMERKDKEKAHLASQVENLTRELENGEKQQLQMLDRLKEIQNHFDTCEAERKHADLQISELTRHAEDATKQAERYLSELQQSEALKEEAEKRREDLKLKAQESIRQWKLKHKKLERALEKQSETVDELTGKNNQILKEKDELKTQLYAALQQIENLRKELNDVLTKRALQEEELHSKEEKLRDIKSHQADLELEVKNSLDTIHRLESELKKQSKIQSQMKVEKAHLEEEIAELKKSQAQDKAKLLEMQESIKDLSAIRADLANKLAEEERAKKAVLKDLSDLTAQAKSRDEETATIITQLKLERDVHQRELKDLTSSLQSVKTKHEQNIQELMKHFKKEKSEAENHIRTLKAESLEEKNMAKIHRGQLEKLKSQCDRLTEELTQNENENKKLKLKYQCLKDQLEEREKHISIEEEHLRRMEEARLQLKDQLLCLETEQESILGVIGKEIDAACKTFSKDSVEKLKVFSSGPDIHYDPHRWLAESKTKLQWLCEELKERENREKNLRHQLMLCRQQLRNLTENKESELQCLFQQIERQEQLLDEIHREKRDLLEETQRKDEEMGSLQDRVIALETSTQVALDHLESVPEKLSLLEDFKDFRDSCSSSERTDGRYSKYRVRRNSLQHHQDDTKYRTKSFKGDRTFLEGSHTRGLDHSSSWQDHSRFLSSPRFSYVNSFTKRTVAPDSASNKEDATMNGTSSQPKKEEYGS
Chain of UniProt Q00537 (Q00537 whole entry, looked up): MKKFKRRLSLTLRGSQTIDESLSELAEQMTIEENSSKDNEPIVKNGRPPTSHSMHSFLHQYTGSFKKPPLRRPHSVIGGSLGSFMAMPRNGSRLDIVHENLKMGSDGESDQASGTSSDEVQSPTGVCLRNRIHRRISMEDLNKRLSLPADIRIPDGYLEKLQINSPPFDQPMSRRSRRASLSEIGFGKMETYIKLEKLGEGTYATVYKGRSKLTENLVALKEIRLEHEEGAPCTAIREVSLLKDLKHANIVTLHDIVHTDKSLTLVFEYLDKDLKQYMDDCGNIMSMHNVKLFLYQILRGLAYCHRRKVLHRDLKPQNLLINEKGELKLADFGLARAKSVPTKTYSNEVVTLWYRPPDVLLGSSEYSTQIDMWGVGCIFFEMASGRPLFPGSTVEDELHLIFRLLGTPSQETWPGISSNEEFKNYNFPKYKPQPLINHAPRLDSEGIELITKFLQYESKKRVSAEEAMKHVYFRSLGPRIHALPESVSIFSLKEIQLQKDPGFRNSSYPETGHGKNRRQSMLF
Chain of UniProt P49589 (P49589 whole entry, looked up): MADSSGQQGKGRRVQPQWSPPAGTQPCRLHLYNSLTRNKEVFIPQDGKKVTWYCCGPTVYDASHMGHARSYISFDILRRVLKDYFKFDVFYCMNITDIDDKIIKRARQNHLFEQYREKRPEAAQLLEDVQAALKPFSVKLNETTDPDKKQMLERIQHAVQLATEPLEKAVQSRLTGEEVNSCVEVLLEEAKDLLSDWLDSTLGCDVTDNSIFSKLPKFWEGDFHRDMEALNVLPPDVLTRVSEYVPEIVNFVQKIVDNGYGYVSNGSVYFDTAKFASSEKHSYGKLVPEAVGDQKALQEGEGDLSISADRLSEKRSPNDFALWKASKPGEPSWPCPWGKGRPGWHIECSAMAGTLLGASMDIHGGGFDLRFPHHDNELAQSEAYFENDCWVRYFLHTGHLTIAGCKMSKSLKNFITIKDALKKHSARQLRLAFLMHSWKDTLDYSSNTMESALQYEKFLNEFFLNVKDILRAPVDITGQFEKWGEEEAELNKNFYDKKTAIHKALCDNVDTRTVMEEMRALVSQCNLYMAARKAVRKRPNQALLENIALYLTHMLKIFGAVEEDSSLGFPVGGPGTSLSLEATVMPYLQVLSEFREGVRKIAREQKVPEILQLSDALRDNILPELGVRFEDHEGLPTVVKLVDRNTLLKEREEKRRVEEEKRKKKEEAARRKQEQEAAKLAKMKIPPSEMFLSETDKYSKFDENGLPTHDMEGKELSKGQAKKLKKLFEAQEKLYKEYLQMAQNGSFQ
Chain of UniProt Q86Y37 (Q86Y37 whole entry, looked up): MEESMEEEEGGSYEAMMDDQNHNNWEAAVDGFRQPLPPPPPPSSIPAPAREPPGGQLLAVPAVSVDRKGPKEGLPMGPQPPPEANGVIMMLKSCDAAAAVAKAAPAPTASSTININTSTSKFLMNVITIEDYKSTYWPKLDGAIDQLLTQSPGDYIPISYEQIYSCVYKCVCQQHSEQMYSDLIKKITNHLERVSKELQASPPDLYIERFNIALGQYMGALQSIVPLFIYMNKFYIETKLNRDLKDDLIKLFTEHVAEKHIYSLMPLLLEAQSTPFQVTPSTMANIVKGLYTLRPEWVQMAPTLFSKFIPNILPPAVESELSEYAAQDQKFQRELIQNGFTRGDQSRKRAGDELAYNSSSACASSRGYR
Chain of UniProt Q8IWZ6 (Q8IWZ6 whole entry, looked up): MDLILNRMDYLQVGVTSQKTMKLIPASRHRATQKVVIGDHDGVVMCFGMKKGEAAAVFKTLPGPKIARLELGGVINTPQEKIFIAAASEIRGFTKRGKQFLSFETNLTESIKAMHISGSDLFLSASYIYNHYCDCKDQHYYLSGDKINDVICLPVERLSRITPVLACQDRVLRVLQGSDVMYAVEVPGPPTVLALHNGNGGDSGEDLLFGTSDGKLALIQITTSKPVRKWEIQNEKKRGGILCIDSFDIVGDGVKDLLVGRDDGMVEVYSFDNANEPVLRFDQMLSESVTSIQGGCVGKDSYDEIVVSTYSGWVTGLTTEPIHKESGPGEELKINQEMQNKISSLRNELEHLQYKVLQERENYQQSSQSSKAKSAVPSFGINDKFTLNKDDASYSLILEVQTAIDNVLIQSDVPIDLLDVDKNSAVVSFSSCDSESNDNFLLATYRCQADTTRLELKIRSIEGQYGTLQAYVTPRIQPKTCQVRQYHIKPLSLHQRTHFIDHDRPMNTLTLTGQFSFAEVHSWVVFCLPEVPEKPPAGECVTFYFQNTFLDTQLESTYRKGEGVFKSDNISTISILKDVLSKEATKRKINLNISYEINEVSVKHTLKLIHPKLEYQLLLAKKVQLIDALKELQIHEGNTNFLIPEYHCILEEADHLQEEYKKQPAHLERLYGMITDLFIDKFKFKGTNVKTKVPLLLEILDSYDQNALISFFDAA

Target	log2 fold change (lapatinib)	log2 fold change (pictilisib)	log2 fold change (crizotinib)	log2 fold change [1]	log2 fold change (duvelisib)	log2 fold change (gandotinib)	log2 fold change (tozasertib)	log2 fold change (doramapimod)	log2 fold change (bafetinib)	log2 fold change [2]
CBX5 (UniProt P45973)	0.06	0.024	-0.023	-0.187	-0.036	0.077	0.006	0.006	-0.001	0.064
ATXN2 (UniProt F8WB05)	0.06	0.005	-0.023	0.087	-0.065	-0.028	0.043	-0.12	0.045	0.001
CARS isoform 3 (UniProt P49589)	-0.006	-0.006	0.019	0.003	-0.015	-0.045	0.014	0.014	-0.008	-0.011
CDK5RAP2 (UniProt Q96SN8)	-0.182	-0.04	-0.035	-0.032	0.023	-0.092	0.024	0.003	0	0.084
CAPNS1 (UniProt U3KPR7)	-0.052	-0.083	–	–	–	–	–	–	-0.194	–
CARHSP1 (UniProt H3BNU9)	-0.101	-0.186	–	0.16	–	-0.329	–	–	0	0.341
CCP110 (UniProt O43303)	–	-0.085	-0.006	–	0.084	–	-0.009	0.009	-0.053	–
BRAF, A0A2R8Y8E0	–	–	–	–	–	–	0.035	–	–	–
CEBPZOS (UniProt A8MTT3)	-0.001	–	-0.025	-0.352	0.035	-0.044	0.039	0.177	–	0.203 (active)
AVEN (UniProt Q9NQS1)	–	0.022	-0.08	-0.462	0.014	0.262	0.084	0.068	-0.097	0.338
CAD (UniProt H7BZB3)	–	–	–	0.069	–	0.036	-0.062	–	–	0.057
CENPV (UniProt Q7Z7K6)	–	0.02	-0.119	0.089	–	-0.193	0.094	-0.149	-0.163	-0.36
CDC14A isoform 2 (UniProt Q9UNH5)	0.062	–	0.031	–	–	–	–	0.108	–	–
CEP57L1 (UniProt Q8IYX8)	–	0.076	0.056	-0.039	-0.004	-0.022	-0.07	0.05	-0.184	0.073
C15orf39 (UniProt Q6ZRI6)	–	-0.04	0.043	0.025	-0.049	-0.076	0.097	0	0.19	-0.055
B3GALT6 (UniProt Q96L58)	–	-0.047	-0.123	–	0.045	–	–	0.1	-0.066	–
CACUL1 (UniProt Q86Y37)	-0.26	–	0.037	0.061	0.044	-0.151	0.094	0.029	–	0.08
ATPSCKMT (UniProt Q6P4H8)	–	-0.113	-0.039	–	-0.036	–	-0.219	0.022	-0.034	–
CDK5RAP1 (UniProt Q96SZ6)	–	0.184	-0.027	0.051	-0.044	0.071	0.015	0	0.018	-0.009
BCORL1 isoform 3 (UniProt Q5H9F3)	–	–	-0.162	-0.577 (active)	0.1	0.238	0.049	0.117	–	0.475
BMT2 (UniProt Q1RMZ1)	–	–	–	0.116	–	-0.124	–	–	–	-0.056
CCDC130 (UniProt P13994)	–	-0.003	-0.689	–	–	–	0.055	0.617	-0.119	–

Target	log2 fold change (lapatinib)	log2 fold change (pictilisib)	log2 fold change (crizotinib)	log2 fold change [1]	log2 fold change (duvelisib)	log2 fold change (gandotinib)	log2 fold change (tozasertib)	log2 fold change (doramapimod)	log2 fold change (bafetinib)	log2 fold change [2]
ATG4D (UniProt Q86TL0)	–	-0.054	-0.031	–	0.109	–	0.099	-0.072	-0.056	–
CEP128 (UniProt Q6ZU80)	–	-0.123	–	-1.2 (active)	-0.022	0.331	0.027	–	-0.043	0.297
CASC1 (UniProt Q6TDU7)	–	-0.06	–	-0.175	–	0.058	–	–	0.953	0.095
C1orf131 isoform 5 (UniProt Q8NDD1)	0.065	–	-0.006	-0.16	0.028	0.076	0.03	-0.008	–	0.177
CHD4, A0A2R8Y521	0.025	–	–	–	0.006	–	0.081	–	–	–
ATXN2 (UniProt F8WB06)	–	–	–	–	0.187	–	–	–	–	–
ATG10 (UniProt Q9H0Y0)	–	-0.051	-0.008	0.021	0.065	-0.023	-0.087	-0.014	0.012	0.063
BRAF (UniProt P15056)	–	-0.025	-0.099	-0.086	0.015	0.014	-0.013	–	0.64 (active)	0.065
C3AR1 (UniProt Q16581)	–	-0.023	0.02	-0.025	–	0.043	–	-0.01	0.111	0.099
CDCA8 (UniProt Q53HL2)	–	0.072	–	0.319	0.031	-0.031	-0.047	–	-0.217	-0.128
BAHCC1 (UniProt Q9P281)	-0.117	–	-0.191	-0.956 (active)	0.002	0.006	0.052	0.137	–	0.234
C8orf88 (UniProt P0DMB2)	–	0.028	0.038	0.054	0.058	-0.017	–	-0.004	-0.016	-0.095
CDC25A (UniProt P30304)	-0.016	–	–	–	-0.014	–	–	0.114	–	–
CDK17 isoform 2 (UniProt Q00537)	–	-0.008	0.026	0.096	-0.04	0.042	-0.113	0.15	-0.033	-0.359
BBS7 (UniProt Q8IWZ6)	–	–	-0.036	0.003	0.039	0.072	0.021	0.151	–	-0.119
CD80 (UniProt P33681)	0.122	–	-0.007	0.395 (active)	0.104	-0.086	0.088	-0.008	–	0.016
CDKL5 (UniProt O76039)	-0.207	–	-0.167	-0.128	0.073	0.537	0.024	-0.057	–	-0.073
BUD13 (UniProt Q9BRD0)	–	0.104	-0.044	-0.053	0.08	0.045	0.008	0.014	-0.134	0.114
CDK16 isoform 2 (UniProt Q00536)	0.046	–	0.063	-0.016	0.043	0.533 (active)	–	0.012	-0.007	-0.05
CHD9 (UniProt Q3L8U1)	–	–	0.055	1.37 (active)	0.106	-0.111	–	-0.057	–	-0.27
CDAN1 (UniProt H3BPZ6)	–	–	0.118	–	–	–	–	0.059	–	–
